{
  "source": "PubChem BioAssay AID602198",
  "about": "(NMMLSC, 2012)",
  "experiment": "yeast V-ATPase proton pumping modulator potency, dose response, S. cerevisiae, pHLuorin, cherry pick 2 (AID 602198)",
  "note": "Results with a measured potency or affinity are listed apart. The source made the active and inactive calls. How the calls were made is not given here.",
  "data": [
    {"compound": "Cc1ccsc1/C=C1\\C(=O)NC(=S)N(C)C1=O", "values": [
      {"measurement": "outcome", "value": "inactive"}
    ]},
    {"compound": "COc1ccc(N2C(=O)/C(=C/c3ccc(C)o3)C(=O)NC2=S)cc1", "values": [
      {"measurement": "outcome", "value": "inactive"}
    ]}
  ]
}
